Bioassay records as filed in PubChem.
An excerpt weighted towards active compounds, which were near 6.9% of everything screened.
SW480 rereplic: DNA re-replication induction in SW480 cells; SW480 DNA re-replication, Hoechst DNA content imaging, 48 h; Potency, µM (titrated, usually from 46.1 µM), actives largely listed as activators; 340,000 tested, 1.8% active; AID 624297; note: nearly all actives have a fitted effect of over 55% in size
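Image-based DNA-content assay: after two days of treatment, nuclei were labelled with the DNA dye Hoechst and imaged, and hits were compounds raising the count of nuclei showing high fluorescence intensity.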
Giardia kill: Giardia lamblia killing; Giardia lamblia trophozoite viability; activity change, % at 7.66 µM, hits read low; 340,000 tested, 0.15% active; AID 540267; in the data active = activity change below about -80%; inconclusive = between about -30% and that limit;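 note: parasites exposed to compound for two days anaerobically before the ATP read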
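Luminescent ATP signal served as the viability read-out, measured 15-30 min after adding ATP detection reagent to trophozoites that had been incubated with compounds for 48 hrs at 37 deg C anaerobically at 100 cells/well.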
Vif-A3G inh: Vif-A3G binding inhibition | AID 602310 | Potency, µM (top dose mostly 46.1 µM), hits mostly inhibitors | HeLa A3G-eYFP + Vif (tagged APOBEC3G with the HIV-1 protein that degrades it), YFP fluorescence, overnight | Q9HC16 | 410,000 tested, 0.076% active; note: nearly all actives have a fitted effect of over 60% in size
Target sequence (Q9HC16 whole entry, looked up): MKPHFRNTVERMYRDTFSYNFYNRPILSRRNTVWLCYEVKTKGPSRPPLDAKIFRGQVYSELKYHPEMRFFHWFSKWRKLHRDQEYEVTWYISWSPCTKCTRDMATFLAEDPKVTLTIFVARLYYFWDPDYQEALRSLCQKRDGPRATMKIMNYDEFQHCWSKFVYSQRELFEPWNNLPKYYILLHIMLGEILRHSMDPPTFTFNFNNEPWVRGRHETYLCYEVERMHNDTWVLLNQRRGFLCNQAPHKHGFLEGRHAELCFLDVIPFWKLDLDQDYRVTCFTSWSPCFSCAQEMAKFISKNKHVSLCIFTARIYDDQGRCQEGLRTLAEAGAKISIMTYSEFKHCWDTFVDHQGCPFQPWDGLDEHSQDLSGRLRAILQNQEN
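HeLa cells stably expressing Vif and C-terminally eYFP-tagged A3G, seeded overnight at 37 deg C, then exposed to compound by pintool overnight at 37 deg C. Rise in yellow fluorescence (Ex 488/Em 500-530, Acumen) marks blocked Vif-driven A3G degradation.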
Vif-APOBEC3F blk: inhibitors of Vif-A3F interaction. Potency, µM (titrated, usually from 46.1 µM). 390,000 tested, 0.2% active. HeLa A3F-eYFP + Vif (tagged APOBEC3F with the HIV-1 protein that degrades it), YFP fluorescence increase. AID 602313; note: nearly all actives have a fitted effect of over 65% in size
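HeLa cells stably expressing A3F-eYFP plus Vif, plated and incubated overnight at 37 deg C, then exposed to compounds overnight at 37 deg C. Blocked degradation read as raised yellow fluorescence (Ex 488/Em 500-530).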
MCF10A rereplic: DNA re-replication induction in MCF 10a cells | MCF 10A DNA re-replication, Hoechst nuclear intensity, 48 h | Potency, µM (doses to about 46.1 µM), hits mostly activators | 350,000 tested, 2.9% active; note: nearly all actives have a fitted effect of over 50% in size
IL-1B inflam inh: inflammasome signaling inhibition, IL-1 beta readout. 360,000 tested, 4.7% active. activity change, % at 57.5 µM. THP-1 LPS/ATP IL-1B secretion, AlphaLISA, 16 h; hits give low values; in the data active = activity change below about -50%; inconclusive = mostly about -30% to -49%
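Secreted IL-1B measured by AlphaLISA bead assay after 16 h compound exposure of THP-1 cells; compounds (final up to 57.5 uM) added 1 h before LPS (250 ng/mL) and ATP (1.25 mM) stimulation; lower signal means less secretion.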
Numbers stand for hits; – = inactive; ? = inconclusive; · = no result given; ! = not active in a repeat; [ ] = remark or other dose. Unless noted, calls come from the whole dose curve; as a rule, active = well fitted curve in the direction sought with a large enough effect; inconclusive = small, poorly fitted or top-dose-only effect, or another doubt; inactive = no such curve, though single readings can be large; an effect the other way counts as inactive or inconclusive.

SMILES	SW480 rereplic	Giardia kill	Vif-A3G inh	Vif-APOBEC3F blk	MCF10A rereplic	IL-1B inflam inh
Cc1cc(Nc2ccccc2O)c2ccccc2n1	?	–	–	–	–	-63
CCN(CC)C1Oc2cc3c(cc2C(c2cc(OC)c(OC)c(OC)c2)C1C)OCO3 (centres undefined)	?	?	?	–	1.5µM	–
COc1ccc(C(=O)NC2CC(=O)N(c3ccc4c(c3)OCCO4)C2)cc1 (centres undefined)	·	·	–	–	·	·
Cc1ccc(O)c(CNc2cccc(C)n2)c1	–	–	–	–	–	–
CCOc1c(Br)cc(C2CC(=O)Nc3cc4c(cc32)OCO4)cc1OC (centres undefined)	·	·	–	–	·	·
CCn1cc(C(=O)NCCc2ccc(Cl)cc2)c(=O)c2cc(S(=O)(=O)N3CCC(C)CC3)ccc21	·	·	–	–	·	·
COc1cc(CSc2nnnn2-c2ccc(C)cc2)cc(OC)c1OC	–	–	–	–	–	-77
CN1CCC[C@@H]1CCNC(=O)c1c(-c2ccc3c(c2)OCO3)noc1-c1ccsc1	–	–	–	–	–	-76
CCCOc1ccc(C(=O)NNC(=S)NC(=O)CC)cc1	?	–	–	–	16µM	–
Cn1c(CNc2nc3ccccc3n2CCN2CCCCC2)nc2ccccc21	–	–	–	–	–	–
O=C(NCc1ccccc1Cl)c1ccc2c(c1)NC(=O)C(CS(=O)(=O)Cc1ccc(Cl)cc1)N2 (centres undefined)	·	·	–	–	·	·
CC(C)(C)c1ccc(C(=O)N2CCN(Cc3cc(=O)n4nc(-c5ccccc5F)sc4n3)CC2)cc1	·	·	–	–	·	·
O=C(CN1C(=O)CCC1=O)Nc1nc(-c2ccc(Cl)s2)cs1	–	–	–	–	21µM!	–
C=CC[C@H](CC(=O)OC(C)(C)C)C(=O)OC[C@H]1CCCN1C(=O)[C@@H](CC=C)CC(=O)N(CCO)Cc1ccccc1	–	–	–	–	–	?
COc1cccc(C2C(C(=O)Nc3ccccc3OC)=C(C)Nc3nc4ccccc4n32)c1 (centres undefined)	·	·	–	–	·	·
COc1ccccc1N/C(N)=N/c1nc(C)cc(C)n1	–	–	–	–	?	–
CCC(=O)Nc1sc(Cc2ccc3c(c2)OCO3)c(C)c1C(N)=O	?	–	–	–	?	–
O=c1oc2ccccc2c(NC2CCCCC2)c1NS(=O)(=O)c1ccc(F)cc1	?	–	–	–	?	–
COC(=O)c1ccccc1NC(=O)/C=C/c1cc(OC)c(OC)c(OC)c1	–	–	–	–	?	-85
CCOc1ccc(S(=O)(=O)NCC(c2ccc3c(c2)OCO3)N2CCN(C)CC2)cc1 (centres undefined)	6.5µM	–	–	–	–	–
COc1ccc2oc(=O)c(-c3csc(Nc4ccc(O)cc4)n3)cc2c1	?	–	–	?	4.11µM	-91.1
c1ccc(-c2cc(-c3nc4ccccc4[nH]3)c3ccccc3n2)cc1	–	–	–	–	?	-66.7
O=C(NCCc1ccc(F)cc1)C(=O)NCC(c1ccc2c(c1)OCO2)N1CCOCC1 (centres undefined)	·	·	–	–	·	·
CCOc1ccc(CNC(=O)c2ccc(NC(=O)C3=CSCCO3)cc2)cc1	–	–	–	–	–	-53.6
CC(NCC(O)COCc1ccc(Cl)cc1)c1ccccc1 (centres undefined)	–	–	–	–	?	-58.5
SMILES	SW480 rereplic	Giardia kill	Vif-A3G inh	Vif-APOBEC3F blk	MCF10A rereplic	IL-1B inflam inh
O=[N+]([O-])c1ccc(Sc2nnnn2-c2ccccc2)nc1	6.51µM	–	?	–	3.66µM	-96.5
COc1ccc(S(=O)(=O)Nc2ccccc2C(=O)NC(C)C)cc1OC	–	–	–	–	–	–
Cc1cc(Cl)n2c(nc3cc(F)c(F)cc32)c1C#N	6.51µM	–	?	–	?	-100.6
COc1cc(OC)c(NC(=O)Cn2c(=O)oc3cc(S(=O)(=O)N4CCCC4)ccc32)cc1Cl	·	·	–	–	·	·
CCOc1ccccc1NC(=O)c1ccc2[nH]c(C)c(C)c2c1	23µM	–	–	–	?	–
CN(C)CCNC(=O)CN1C(=O)CSc2ccc(S(=O)(=O)N3CCCCC3)cc21	–	–	–	–	–	–
CSc1ccc(/C=N/n2c(Cc3ccc(Br)cc3)n[nH]c2=S)cc1	?	–	–	–	–	–
